33 compounds from PubChem BioAssay (NCATS) can be followed below.

Test [1] is described as follows: Inducers of the Endoplasmic Reticulum Stress Response (ERSR) in human glioma: Validation (AID 504836). Note: 0% is about no effect. In short, it runs like this: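 ERSR induction read as luciferase luminescence (Bright-Glo, 10 min at room temperature) in stably transfected human U87-MG glioma cells exposed to compounds for 16 h, using GRP78 as sensor.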
Test [2] in a line: qHTS for Inhibitors of the Functional Ribonucleoprotein Complex (vRNP) of Lassa (LASV) Arenavirus: LASV Primary Screen - GLuc reporter signal (AID 1347082; calls by dose curve; tested in HEK293 reporter line; note: series mostly up to about 57 µM; % is set by controls: 0 for no effect and ±100 for the full control effect; nearly all actives have a fitted effect of over 60% in size). A general note: Quantitative high-throughput screening tests each substance at several concentrations.
Test [3] is described as follows: qHTS for Inhibitors of the Functional Ribonucleoprotein Complex (vRNP) of Lassa (LASV) Arenavirus: Viability assay - alamar blue signal for LASV Primary Screen (AID 1347083; calls by dose curve; tested in HEK293 reporter line; note: series mostly up to about 57 µM; % is set by controls: 0 for no effect and ±100 for the full control effect; nearly all actives have a fitted effect of over 80% in size).
Test [4] can be described thus: qHTS for Inhibitors of the Functional Ribonucleoprotein Complex (vRNP) of Lymphocytic Choriomeningitis Arenaviruses (LCMV): Viability assay - alamar blue signal for LCMV Primary Screen (AID 1347085; calls by dose curve; tested in HEK293 reporter line; note: series mostly up to about 57 µM; % is set by controls: 0 for no effect and ±100 for the full control effect; nearly all actives have a fitted effect of over 80% in size).
Test [5] has as its target Nucleoprotein (Lymphocytic choriomeningitis virus (strain Armstrong)) (UniProt P09992). Kind of test: qHTS for Inhibitors of the Functional Ribonucleoprotein Complex (vRNP) of Lymphocytic Choriomeningitis Arenaviruses (LCMV): LCMV Primary Screen - GLuc reporter signal (AID 1347086; calls by dose curve; note: series mostly up to about 57 µM; % is set by controls: 0 for no effect and ±100 for the full control effect; nearly all actives have a fitted effect of over 70% in size).
The target of test [6] is Alpha-galactosidase (Coffea arabica) (UniProt Q42656). Description: Counterscreen for Glucocerebrosidase Inhibitors: qHTS Assay for Coffee Bean alpha-Galactosidase at pH 4.5 (AID 957).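 Note: series mostly up to about 77 µM; plate controls were enzyme alone for no effect and no enzyme for full effect.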 In short, it runs like this:
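Coffee bean enzyme (2 nM) with 80 uM 4-methylumbelliferyl alpha-D-galactopyranoside in 50 mM citric acid, 0.005% Tween-20, pH 4.5, 20 min at room temperature; compounds 0.7 nM–77 uM. Stopped at pH 10, fluorescence 365/440 nm; AC50 from Hill fits.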
For orientation: A counterscreen serves to expose hits that act by an unwanted route or on another target.

For test [7] the target is unchanged. Kind of test: Counterscreen for Glucocerebrosidase Inhibitors: qHTS Assay for Coffee Bean alpha-Galactosidase at pH 5.9 (AID 998).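 Note: plate controls were uninhibited enzyme for no effect and no-enzyme basal signal for full effect.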 In short, it runs like this: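 Compounds were titrated from 0.7 nM to 77 uM against green coffee bean alpha-galactosidase (2 nM) using 80 uM fluorogenic 4-methylumbelliferyl substrate. After 20 min at room temperature, reactions were stopped at pH 10 and read by fluorescence.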

In test [8] the target is Ubiquitin carboxyl-terminal hydrolase 1 (Homo sapiens) (UniProt O94782). Description: Inhibitors of USP1/UAF1: Pilot qHTS (AID 504865). Note: nearly all actives have a fitted effect of over 35% in size. Note: potency is the fitted concentration of half-maximal effect. In a few lines: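 Enzyme-free wells gave the negative control, while test wells held 1nM USP1/UAF1 preincubated with compound for 15 min at room temperature. Ub-Rho at 150nM final started the reaction, and fluorescence at 480/540 nm was recorded kinetically.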
Ubiquitin carboxyl-terminal hydrolase 1 (Homo sapiens), sequence (O94782 whole entry, looked up): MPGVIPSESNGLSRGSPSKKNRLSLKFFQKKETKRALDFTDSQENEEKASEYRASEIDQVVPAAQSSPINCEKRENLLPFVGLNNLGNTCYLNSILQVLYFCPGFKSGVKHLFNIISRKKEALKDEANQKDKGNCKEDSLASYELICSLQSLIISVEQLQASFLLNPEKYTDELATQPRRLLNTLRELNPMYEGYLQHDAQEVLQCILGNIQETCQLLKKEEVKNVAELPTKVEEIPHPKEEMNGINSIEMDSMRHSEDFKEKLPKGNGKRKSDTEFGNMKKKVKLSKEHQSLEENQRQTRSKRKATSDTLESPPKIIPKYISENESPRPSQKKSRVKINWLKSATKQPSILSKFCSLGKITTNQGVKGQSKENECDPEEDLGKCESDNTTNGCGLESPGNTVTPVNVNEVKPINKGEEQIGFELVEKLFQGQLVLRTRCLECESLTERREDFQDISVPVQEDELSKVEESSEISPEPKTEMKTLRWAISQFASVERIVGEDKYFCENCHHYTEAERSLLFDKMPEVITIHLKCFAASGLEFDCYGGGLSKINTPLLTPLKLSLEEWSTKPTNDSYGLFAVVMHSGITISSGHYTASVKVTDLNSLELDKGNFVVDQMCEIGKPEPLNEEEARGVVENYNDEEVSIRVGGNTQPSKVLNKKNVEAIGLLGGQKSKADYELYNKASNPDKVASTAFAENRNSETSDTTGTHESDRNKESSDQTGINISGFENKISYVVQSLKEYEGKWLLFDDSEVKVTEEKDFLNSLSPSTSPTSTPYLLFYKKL

In test [9] the target is Arylsulfatase A (Homo sapiens) (UniProt P15289). Description: qHTS screen for enhancers of Arylsulfatase A (ASA1): LOPAC Validation Assay (AID 720538). Note: 0% is about no effect. In short, it runs like this:
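Cell-based enhancement test: residual ASA activity in SV40-transformed I179S patient fibroblasts is measured by pNCS turnover (0.5mM final, 14h, room temperature) following 48h compound incubation; higher fluorescence indicates activation.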

Test [10] has as its target Cytochrome P450 3A4 (Homo sapiens) (UniProt P08684). Description: qHTS Assay for Activators of Cytochrome P450 3A4 (AID 885). Note: nearly all actives have a fitted effect of over 65% in size. In short, it runs like this:
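20nM CYP3A4 + 25uM Luciferin-PPXE (=KM), 200mM KPO4; cpd 10 min RT; NADPH regen, 60 min RT; stop w/ detection buffer, 20 min; luminescence. Normalized to 57 uM ketoconazole.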

Test [11] is described as follows: Confirmation and Secondary Assay for Modulators of Hemoglobin Beta Chain Splicing at IVS2 705 locus (AID 930).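 Note: HeLa cells stably expressing the EGFP-705 splicing reporter; GFP fluorescence per well restored by corrected splicing of the IVS2-705 intron in EGFP; series mostly up to about 46 µM; % of control where 0% means no effect.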 In short, it runs like this:
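First, HeLa EGFP-705 cells are seeded at 500/well in Optimem with 2% FCS and left overnight. Next, compound or DMSO is added for 2 days. Finally wells are laser-scanned and total peak GFP intensity scored.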

Test [12] addresses Bile acid receptor (Homo sapiens) (UniProt Q96RI1). Kind of test: qHTS assay for small molecule agonists of farnesoid X receptor signaling (AID 588527; calls by dose curve;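 note: series mostly up to about 77 µM; 0% = vehicle basal and 100% = reference agonist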). The conditions noted are these: HEK293T FXR-UAS-bla, beta-lactamase ratio, 16 h; activation: hits give high values. In short, it runs like this: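 FXR-UAS-bla HEK293T, 10% dialyzed FBS; cpds up to 92 uM titration, 16 h 37 C; CCF4 dye 2 h RT; fluorescence. Normalized to chenodeoxycholic acid 100 uM (100%) and DMSO (0%); Hill fit gives EC50, efficacy.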

Unmarked numbers belong to inactive results. Inconclusive results are not listed. Activity calls are given as the source filed them. Unless noted, calls come from the whole dose curve; as a rule, active = well fitted curve in the direction sought with a large enough effect; inconclusive = small, poorly fitted or top-dose-only effect, or another doubt; inactive = no such curve, though single readings can be large; an effect the other way counts as inactive or inconclusive.

Alpha-galactosidase (Coffea arabica), sequence (Q42656 whole entry, looked up): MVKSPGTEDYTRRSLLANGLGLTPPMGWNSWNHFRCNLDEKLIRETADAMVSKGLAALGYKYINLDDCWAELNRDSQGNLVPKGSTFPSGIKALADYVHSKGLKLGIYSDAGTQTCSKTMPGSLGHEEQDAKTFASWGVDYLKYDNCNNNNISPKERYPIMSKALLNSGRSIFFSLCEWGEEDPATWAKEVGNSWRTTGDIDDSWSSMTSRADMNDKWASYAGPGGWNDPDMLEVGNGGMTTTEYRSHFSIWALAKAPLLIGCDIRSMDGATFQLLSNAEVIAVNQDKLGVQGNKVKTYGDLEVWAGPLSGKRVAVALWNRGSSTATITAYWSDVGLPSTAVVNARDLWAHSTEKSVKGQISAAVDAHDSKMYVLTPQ
Nucleoprotein (Lymphocytic choriomeningitis virus (strain Armstrong)), sequence (P09992 whole entry, looked up): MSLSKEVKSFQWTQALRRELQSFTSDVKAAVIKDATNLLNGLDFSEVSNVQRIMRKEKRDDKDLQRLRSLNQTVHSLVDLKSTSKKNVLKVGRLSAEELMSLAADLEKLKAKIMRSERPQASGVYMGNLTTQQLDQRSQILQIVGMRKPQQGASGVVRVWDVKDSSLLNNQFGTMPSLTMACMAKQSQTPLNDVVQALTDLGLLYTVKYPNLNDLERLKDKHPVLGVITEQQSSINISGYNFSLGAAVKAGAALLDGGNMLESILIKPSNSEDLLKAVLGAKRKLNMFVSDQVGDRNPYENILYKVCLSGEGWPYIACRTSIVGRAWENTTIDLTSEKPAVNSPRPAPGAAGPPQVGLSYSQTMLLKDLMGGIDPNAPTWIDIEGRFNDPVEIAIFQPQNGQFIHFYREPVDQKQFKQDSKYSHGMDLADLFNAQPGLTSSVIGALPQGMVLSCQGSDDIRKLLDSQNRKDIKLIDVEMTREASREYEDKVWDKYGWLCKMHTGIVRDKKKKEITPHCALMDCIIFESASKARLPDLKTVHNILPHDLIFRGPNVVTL
Arylsulfatase A (Homo sapiens), sequence (P15289 whole entry, looked up): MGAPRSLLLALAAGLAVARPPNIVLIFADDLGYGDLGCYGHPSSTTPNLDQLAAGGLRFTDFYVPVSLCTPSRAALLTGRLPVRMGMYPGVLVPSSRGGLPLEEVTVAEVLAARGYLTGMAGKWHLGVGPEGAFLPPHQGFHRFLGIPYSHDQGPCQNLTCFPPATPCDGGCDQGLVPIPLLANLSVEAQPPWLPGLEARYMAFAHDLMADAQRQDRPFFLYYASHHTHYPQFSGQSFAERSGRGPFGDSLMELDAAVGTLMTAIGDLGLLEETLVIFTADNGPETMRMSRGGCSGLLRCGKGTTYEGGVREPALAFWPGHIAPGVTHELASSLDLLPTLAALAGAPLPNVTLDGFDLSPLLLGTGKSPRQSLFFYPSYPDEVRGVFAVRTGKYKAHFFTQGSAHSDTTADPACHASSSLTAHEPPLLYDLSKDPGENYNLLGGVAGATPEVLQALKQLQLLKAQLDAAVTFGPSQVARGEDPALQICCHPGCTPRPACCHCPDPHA
Cytochrome P450 3A4 (Homo sapiens), sequence (P08684 whole entry, looked up): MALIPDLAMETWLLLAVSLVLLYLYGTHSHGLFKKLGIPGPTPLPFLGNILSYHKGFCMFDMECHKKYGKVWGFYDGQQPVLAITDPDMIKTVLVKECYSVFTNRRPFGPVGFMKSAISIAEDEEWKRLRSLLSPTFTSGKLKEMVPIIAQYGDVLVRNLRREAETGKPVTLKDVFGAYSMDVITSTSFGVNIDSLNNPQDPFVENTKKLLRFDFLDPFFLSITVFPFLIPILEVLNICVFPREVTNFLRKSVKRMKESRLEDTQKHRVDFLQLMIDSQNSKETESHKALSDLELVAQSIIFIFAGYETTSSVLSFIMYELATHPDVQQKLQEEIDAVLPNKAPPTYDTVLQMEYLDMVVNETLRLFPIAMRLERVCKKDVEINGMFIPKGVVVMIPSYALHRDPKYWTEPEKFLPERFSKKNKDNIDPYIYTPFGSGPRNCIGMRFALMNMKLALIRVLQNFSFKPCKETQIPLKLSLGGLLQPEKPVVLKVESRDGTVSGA
Bile acid receptor (Homo sapiens), sequence (Q96RI1 whole entry, looked up): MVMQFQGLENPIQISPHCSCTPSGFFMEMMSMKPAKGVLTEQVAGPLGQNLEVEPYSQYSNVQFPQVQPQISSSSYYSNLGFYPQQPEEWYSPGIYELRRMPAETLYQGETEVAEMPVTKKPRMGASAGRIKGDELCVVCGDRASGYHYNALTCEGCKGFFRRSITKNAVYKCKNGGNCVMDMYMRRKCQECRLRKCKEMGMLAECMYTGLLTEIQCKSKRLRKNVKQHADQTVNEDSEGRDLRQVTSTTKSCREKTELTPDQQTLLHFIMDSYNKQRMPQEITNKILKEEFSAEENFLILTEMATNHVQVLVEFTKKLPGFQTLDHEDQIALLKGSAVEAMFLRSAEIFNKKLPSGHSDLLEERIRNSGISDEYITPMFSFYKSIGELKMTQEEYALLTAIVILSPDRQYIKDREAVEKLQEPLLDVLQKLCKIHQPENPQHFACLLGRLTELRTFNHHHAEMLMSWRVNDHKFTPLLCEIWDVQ

`C=CC(=O)c1ccc(CCCCCC)cc1`: the compound was called inactive in [1]. In addition, the Potency result in [2], in test [3], in [4] and in [5] was “inactive” throughout.
Turning to `N[C@@H](CCC(=O)N[C@H](CSN=O)C(=O)NCC(=O)O)C(=O)O`, the compound was called inactive in test [1]. Moreover, the Potency result in [2], in test [3], in test [4] and in [5] was “inactive” throughout.
For `NC[C@@H]1O[C@H](c2ccccc2)Cc2c1ccc(O)c2O`, the call in [1] was inactive. The Potency result in test [2], in [3], in test [4] and in test [5] was “inactive” throughout.
Consider `NC(=S)c1ccc[n+]([C@@H]2O[C@@H](COP(=O)([O-])OP(=O)(O)OC[C@H]3O[C@@H](n4cnc5c(N)ncnc54)[C@H](OP(=O)(O)O)[C@@H]3O)C(O)C2O)c1` (stereo partly specified), for which the compound was classed as inactive in test [1]. Moreover, the Potency result in test [2], in test [3], in test [4] and in test [5] was “inactive” throughout.
For `Nc1ncnc2c1c(I)cn2[C@@H]1C[C@H](N)[C@@H](O)[C@H]1O`, the outcome in test [1] was inactive. The Potency entry in test [2], in [3], in test [4] and in [5] was “inactive” each time.
In the case of `C[C@](Cc1ccc(O)c(O)c1)(NN)C(=O)O`, the outcome in test [1] was inactive. Besides, the Potency result in [2], in [3], in test [4] and in test [5] was “inactive” each time.
As to `O=C(O)CCC/C=C\C[C@@H]1[C@@H](/C=C/[C@H](O)C2Cc3ccccc3C2)[C@@H](F)C[C@@H]1O`, in test [1], the outcome was inactive. Moreover, the Potency entry in test [2], in [3], in test [4] and in [5] was “inactive” each time.
For `c1ccc(CN2CCC3(CCCc4ccccc43)CC2)cc1`, the outcome in test [6], in [7] and in [1] was inactive. In addition, the Potency result in [2], in test [3], in test [4] and in test [5] was “inactive” in each case.
Consider `CC(=O)O[C@H]1C[C@@H]2CC[C@@H]3[C@H](CC[C@@]4(C)[C@H]3C[C@H]([N+]3(C)CCCCC3)[C@@H]4OC(C)=O)[C@@]2(C)C[C@@H]1[N+]1(C)CCCCC1`, for which, in test [1], the compound was classed as inactive. Moreover, the Potency result in test [8], in test [9], in [2], in [3], in test [4] and in test [5] was “inactive” throughout.
For `CN(CC[C@@H](Oc1ccc(C(F)(F)F)cc1)c1ccccc1)CC(=O)O`, the call in test [1] was inactive. Further, the Potency entry in test [2], in [3], in test [4] and in test [5] was “inactive” throughout.
With `O=Nc1ccc2oc(=O)ccc2c1`, the outcome in test [6], in test [7] and in test [1] was inactive. Also, the Potency entry in [2], in [3], in [4] and in [5] was “inactive” throughout.
Turning to `N[C@H](C(=O)O)[C@H]1C[C@@H]1C(=O)O`, the call in test [1] was inactive. Besides, the Potency result in [2], in test [3], in [4] and in test [5] was “inactive” throughout.
As to `C=C1C[C@@]23CC[C@H]4[C@@](C)(CCC[C@@]4(C)C(=O)OC4OC(CO)C(O)C(O)C4O)[C@@H]2CC[C@]1(OC1OC(CO)C(O)C(O)C1OC1OC(CO)C(O)C(O)C1O)C3` (stereo partly specified), the compound was called inactive in test [1]. Besides, the Potency result in test [2], in [3], in [4] and in [5] was “inactive” in each case.
Turning to `c1ccc2c(c1)CCC[C@H]2Nc1nc2ccccc2[nH]1`, the result in [1] was inactive. Further, the Potency entry in [2], in test [3], in test [4] and in [5] was “inactive” throughout.
`COc1cccc2c1[C@@H]1CN(CCCCn3c(=O)[nH]c4c(sc5ncc(-c6ccccc6)nc54)c3=O)C[C@@H]1CO2`: the call in test [1] was inactive. Also, the Potency result in [2], in test [3], in [4] and in [5] was “inactive” throughout.
As for `C[C@H](Cc1ccccc1)Nc1ncnc2c1ncn2[C@@H]1O[C@H](CO)[C@@H](O)[C@H]1O`, in test [1], the compound was called inactive. Besides, the Potency result in test [2], in test [3], in test [4] and in [5] was “inactive” throughout.
Regarding `NCC1OC(O[C@H]2[C@H](O)[C@@H](OC3C(O)C(N)CC(N)C3OC3OC(CO)C(O)C(O)C3N)O[C@@H]2CO)C(N)C(O)C1O` (stereo partly specified), the compound was classed as inactive in test [1]. The Potency result in test [8], in test [9], in test [2], in test [3], in [4] and in test [5] was “inactive” in each case.
As for `COc1ccc(CCN(C)CCc2ccc(OC)c(OC)c2)cc1OC`, the call in test [6], in [7] and in test [1] was inactive. The Potency entry in [2], in [3], in test [4] and in test [5] was “inactive” throughout.
As for `NC(=O)C1=CN(C2OC(COP(=O)(O)OP(=O)(O)OC[C@H]3O[C@@H](n4cnc5c(N)ncnc54)[C@H](OP(=O)(O)O)[C@@H]3O)C(O)C2O)C=CC1` (stereo partly specified), in test [1], the result was inactive. Moreover, the Potency entry in [2], in test [3], in test [4] and in test [5] was “inactive” throughout.
`CN(C)S(=O)(=O)c1ccc2c(c1)/C(=C/c1cc3c([nH]1)CCCC3)C(=O)N2`: the outcome in test [6], in test [7] and in test [1] was inactive. The Potency entry in test [2], in [3], in test [4] and in test [5] was “inactive” throughout.
`CN1CCc2cc(Cl)c(O)cc2[C@@H](c2ccccc2)C1`: the result in test [1] was inactive. Also, the Potency result in [2], in [3], in test [4] and in test [5] was “inactive” throughout.
With `CC(C)[C@@H]1CC[C@@H](C)C[C@@H]1P(=O)(c1ccccc1)c1ccccc1`, in test [1], the compound was called inactive. Besides, the Potency result in test [2], in test [3], in test [4] and in test [5] was “inactive” each time.
Regarding `Nc1nc2c(nc(Br)n2C2OC3COP(=O)(O)O[C@@H]3C2O)c(=O)[nH]1` (stereo partly specified), the compound was called inactive in [1]. Also, the Potency entry in [2], in test [3], in test [4] and in [5] was “inactive” in each case.
`Cc1cccc(/C=C/c2ccccc2)n1`: the result in test [1] was inactive. The Potency result in test [2], in test [3], in test [4] and in test [5] was “inactive” in each case.
On to `O=C1/C(=C/c2ccsc2)CC/C1=C\c1cccs1`, for which, in test [1], the compound was called inactive. Moreover, the Potency entry in [2], in test [3], in test [4] and in [5] was “inactive” throughout.
`CC(C)Cn1c(=O)n(C)c(=O)c2[nH]cnc21`: the call in [6], in test [7] and in test [1] was inactive. Besides, the Potency result in [2], in [3], in [4] and in test [5] was “inactive” in each case.
Take `NCCNC(=O)c1ncsc1-c1cccc(F)c1`: the outcome in test [6], in test [7] and in test [1] was inactive. The Potency result in test [2], in test [3], in test [4] and in test [5] was “inactive” throughout.
As to `CN=C(N)NCCC[C@H](N)C(=O)O`, the compound was classed as inactive in test [6], in [7] and in [1]. In addition, the Potency result in [2], in test [3], in test [4] and in test [5] was “inactive” in each case.
On to `Nc1ccc2c3c(cccc13)C(=O)NC2=O`, for which the outcome in test [6], in [7] and in test [1] was inactive. Further, the Potency result in test [2], in test [3], in test [4] and in test [5] was “inactive” throughout.
For `CN1CC(CO)=C[C@H]2c3cccc4[nH]cc(c34)C[C@H]21`, the Potency result in test [10], in test [2], in test [3], in [4] and in test [5] was “inactive” in each case. The result in test [11] was inactive. The Potency in [8] was 50.1 µM (active).
On to `CCN1C(=O)C=CC1=O`, for which the compound was classed as inactive in test [6], in test [7] and in test [1]. In addition, the Potency result in test [2], in test [3], in test [4] and in [5] was “inactive” in each case.
As for `COCCOCCOCCOC`, in [12], the activation is 4.16%. In addition, the Potency result in test [2], in test [3], in test [4] and in test [5] was “inactive” throughout.
Take `CN=c1nc(-c2ccccc2)n(-c2ccccc2)s1`: the call in test [6], in test [7] and in test [1] was inactive. Further, the Potency entry in [2], in test [3], in test [4] and in [5] was “inactive” in each case.
